The results in this text go back to PubChem BioAssay (Tox21).

Experiment [1] in a line: qHTS RealTime-Glo MT Cell Viability Assay in HepG2 cells - 40 hour (AID 1224870). Further: nearly all actives have a fitted effect of over 50% in size. Put shortly: (§1)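 Real-time viability: cells seeded at 600 per well together with NanoLuc and cell-permeant prosubstrate, compounds added after 5 h incubation. Luminescence tracked at 0, 8, 16, 24, 32 and 40 h of exposure.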
The nature of experiment [2]: qHTS RealTime-Glo MT Cell Viability Assay in HepG2 cells - 8 hour (AID 1224873). Further: nearly all actives have a fitted effect of over 55% in size. Put shortly:
as §1
On the technique in general: In qHTS, concentration-response curves come from the screen itself.

The nature of experiment [3]: qHTS RealTime-Glo MT Cell Viability Assay in HEK293 cells - 40 hour (AID 1224874). Further: nearly all actives have a fitted effect of over 50% in size. Further: potency means the concentration at half of the fitted maximal effect. The following applies: RealTime-Glo luminescence; max response: active compounds read low. The procedure, abridged: (§2)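 600 cells/well were plated with the nonlytic NanoLuc/prosubstrate reagent, pre-incubated 5 h, then given 23 nL of compound in DMSO. Incubation at 37 C for 40 h, with luminescence from viable-cell-reduced substrate read repeatedly from 0 h.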

Experiment [4] is described as follows: A CellTox Green Cytotoxicity Assay to monitor cytotoxicity in HEK293 cells - 24 hour (AID 1224875). Further: series mostly up to about 77 µM; nearly all actives have a fitted effect of over 45% in size. Put shortly: (§3)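 HEK293 cells, 600/well, were preincubated 5 hours and then exposed to compounds at 37 C for up to 40 hours. A cell-impermeant cyanine dye staining dead-cell DNA was read by fluorescence at 0, 8, 16, 24, 32 and 40 h time points.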
Experiment [5] can be described thus: A CellTox Green Cytotoxicity Assay to monitor cytotoxicity in HepG2 cells - 16 hour (AID 1224876). Further: nearly all actives have a fitted effect of over 45% in size. The procedure, abridged:
(§4)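 HepG2 cells, 600/well, preincubated 5 h with CellTox Green dye, then exposed to Tox21 compounds in DMSO at 37 C for up to 40 h. Dead-cell DNA fluorescence read at the indicated time point.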

Experiment [6] in a line: qHTS RealTime-Glo MT Cell Viability Assay in HepG2 cells - 32 hour (AID 1224877). Further: nearly all actives have a fitted effect of over 55% in size. The procedure, abridged:
(§5)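 Cell number in HepG2 cultures estimated from NanoLuc luminescence generated by metabolic reduction of a prosubstrate by living cells. The homogeneous, nonlytic format allowed repeated reads at 0, 8, 16, 24, 32 and 40 h of compound exposure.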

Experiment [7] can be described thus: A CellTox Green Cytotoxicity Assay to monitor cytotoxicity in HepG2 cells - 24 hour (AID 1224878). Further: nearly all actives have a fitted effect of over 45% in size. Put shortly: as §4
Experiment [8] is described as follows: A CellTox Green Cytotoxicity Assay to monitor cytotoxicity in HepG2 cells - 40 hour (AID 1224879). Further: nearly all actives have a fitted effect of over 40% in size. Put shortly: as §4
Experiment [9] in a line: qHTS RealTime-Glo MT Cell Viability Assay in HEK293 cells - 0 hour (AID 1224880). Further: top concentration of the series differs between compounds; nearly all actives have a fitted effect of over 45% in size. The procedure, abridged:
as §2

A short description of experiment [10]: A CellTox Green Cytotoxicity Assay to monitor cytotoxicity in HEK293 cells - 32 hour (AID 1224881). Further: nearly all actives have a fitted effect of over 40% in size. The procedure, abridged:
as §3

A short description of experiment [11]: A CellTox Green Cytotoxicity Assay to monitor cytotoxicity in HepG2 cells - 32 hour (AID 1224883). Further: nearly all actives have a fitted effect of over 50% in size. Put shortly: as §4
The nature of experiment [12]: A CellTox Green Cytotoxicity Assay to monitor cytotoxicity in HEK293 cells - 8 hour (AID 1224884). Further: nearly all actives have a fitted effect of over 35% in size. The procedure, abridged:
as §3

A short description of experiment [13]: qHTS RealTime-Glo MT Cell Viability Assay in HepG2 cells - 16 hour (AID 1224885). Further: nearly all actives have a fitted effect of over 50% in size. Put shortly: as §5
Experiment [14] in a line: qHTS RealTime-Glo MT Cell Viability Assay in HEK293 cells - 8 hour (AID 1224887). The procedure, abridged: as §2
The nature of experiment [15]: A CellTox Green Cytotoxicity Assay to monitor cytotoxicity in HEK293 cells - 16 hour (AID 1224888). Further: nearly all actives have a fitted effect of over 35% in size. The procedure, abridged: as §3
Experiment [16] is described as follows: qHTS RealTime-Glo MT Cell Viability Assay in HepG2 cells - 0 hour (AID 1224889). Further: nearly all actives have a fitted effect of over 50% in size. Put shortly: as §5
The nature of experiment [17]: qHTS RealTime-Glo MT Cell Viability Assay in HEK293 cells - 16 hour (AID 1224872). Put shortly:
(§6)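 Homogeneous bioluminescent viability format in HEK293 cells (600 cells/well). Following 5 h at 37 C/5% CO2, 23 nL compound was pintooled; the signal was measured repeatedly during 40 h incubation.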

A short description of experiment [18]: A CellTox Green Cytotoxicity Assay to monitor cytotoxicity in HepG2 cells - 0 hour (AID 1224882). Further: nearly all actives have a fitted effect of over 35% in size. Put shortly:
as §4

Experiment [19] can be described thus: qHTS RealTime-Glo MT Cell Viability Assay in HEK293 cells - 24 hour (AID 1224886). The procedure, abridged: as §6

Values joined by “and” are separate entries in the source; they are usually repeats but may differ in a detail not shown here. Equal entries are not always repeated. Unmarked numbers belong to inactive results. Inconclusive results are not listed. Active and inactive are the calls of the source. The call rests on the fitted dose curve; in most records, active means well fitted curve in the direction sought with a large enough effect in the repeat runs; inconclusive means weak or mixed curves; inactive means no such curve, though single readings can be large; an effect the other way counts as inactive or inconclusive.
On the % scale 0 is the no-effect control and ±100 the full control effect.

Turning to `CCC(C)(c1ccc(O)cc1)c1ccc(O)cc1`, the Potency result in experiment [1], in experiment [2], in experiment [4], in experiment [5], in experiment [6] and in experiment [7] was “inactive” throughout. In addition, the Potency entry in [8], in experiment [9], in experiment [10], in experiment [11], in [12] and in experiment [13] was “inactive” each time. Further, the Potency result in [14], in experiment [15] and in [16] was “inactive” in each case. The Potency in experiment [3] is 24.5 µM (active) and 43.6 µM (active).
In the case of `CNC(=O)N(C)c1nnc(C(C)(C)C)s1`, the Potency result in experiment [1], in experiment [17], in [2], in experiment [4], in experiment [6] and in [7] was “inactive” in each case. Also, the Potency entry in experiment [8], in experiment [9], in [10], in experiment [18], in experiment [11] and in experiment [12] was “inactive” each time. In addition, the Potency entry in [13], in experiment [19], in experiment [14], in [15] and in experiment [16] was “inactive” each time. Besides, the max response in [3] was -13.1% and 0.0487%.
In the case of `C=CCc1ccc(OC)cc1`, the Potency entry in experiment [1], in experiment [17], in [2], in experiment [4], in experiment [5] and in experiment [6] was “inactive” in each case. Besides, the Potency result in experiment [7], in experiment [8], in experiment [9], in [10], in experiment [18] and in experiment [11] was “inactive” in each case. The Potency result in [12], in experiment [13], in [19], in [15] and in [16] was “inactive” throughout. Also, in [3], the max response was -1.64% and 2.11%.
For the compound `CCCCCCOC(=O)c1ccccc1C(=O)OCCCCCC`, the Potency entry in experiment [1], in experiment [17], in [2], in experiment [4], in experiment [6] and in [7] was “inactive” in each case. Also, the Potency result in experiment [8], in [9], in experiment [10], in [11], in experiment [12] and in [13] was “inactive” each time. Also, the Potency entry in experiment [19], in experiment [15] and in experiment [16] was “inactive” in each case.
`CCOCN(C(=O)CCl)c1c(C)cccc1CC`: the Potency entry in [1], in experiment [17], in [2], in experiment [4], in [5] and in experiment [6] was “inactive” in each case. The Potency result in experiment [7], in experiment [8], in [9], in experiment [10], in [18] and in experiment [11] was “inactive” each time. Besides, the Potency entry in experiment [12], in experiment [13], in [19], in experiment [15] and in experiment [16] was “inactive” throughout. For the same compound, in experiment [3], the max response is -23.6% and -0.0681%.
For the compound `Nc1ccncc1`, the Potency entry in experiment [1], in experiment [17], in experiment [2], in [4], in [5] and in [6] was “inactive” throughout. The Potency entry in experiment [7], in experiment [8], in experiment [9], in experiment [10], in experiment [18] and in [11] was “inactive” in each case. In addition, the Potency entry in experiment [12], in experiment [13], in [19], in experiment [15] and in [16] was “inactive” throughout. Further, in experiment [3], the max response was 2.45% and 3.84%.
With `CCC(C)c1cc([N+](=O)[O-])cc([N+](=O)[O-])c1O` (configuration not stated), the Potency result in [1], in [2], in experiment [4], in [5], in experiment [6] and in experiment [7] was “inactive” throughout. In addition, the Potency entry in experiment [8], in experiment [9], in experiment [10], in [11], in experiment [12] and in experiment [13] was “inactive” each time. Besides, the Potency result in experiment [19], in experiment [14], in experiment [15] and in [16] was “inactive” throughout. Further, the max response in experiment [3] is 5.87%.
With `c1ccc(N=Nc2ccccc2)cc1`, the Potency result in [1], in experiment [17], in experiment [2], in experiment [4], in experiment [5] and in experiment [6] was “inactive” throughout. The Potency result in experiment [7], in [8], in [9], in [11], in [12] and in experiment [13] was “inactive” in each case. In addition, the Potency result in experiment [19], in [14], in experiment [15] and in [16] was “inactive” each time. In addition, the max response in [3] is -14.7% and -11.3%.
